# Results filed as inconclusive are left out. Entries that show only a call come without a potency. Calls of active or inactive are those of the source. The call rests on the fitted dose curve; in most records, active means well fitted cell-killing curve with a large enough effect in the repeat runs; inconclusive means weak or mixed curves, or effect the other way; inactive means flat fitted curve, though single readings scatter.
# Assays:
# [1] = cAMP Responsive Elements (CRE) small molecule antagonists, cell-based qHTS assay: qHTS cell viability counter screen (AID 2060913); settings: CRE-bla HEK293T viability, CellTiter-Glo luminescence, 5 h; series mostly up to 92.4 µM; further: nearly all actives have a fitted effect of over 40% in size
# Outline: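 Cytotoxicity counter screen multiplexed with the CRE-bla antagonist read: HEK293T cells in DMEM with dialyzed FBS and 25 mM HEPES were treated 3 hrs under 0.25 uM final NKH477, then viability measured by CellTiter-Glo luminescence.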
# [2] = cAMP Responsive Elements (CRE) small molecule agonists, cell-based qHTS assay: qHTS cell viability counter screen (AID 2060914); settings: CRE-bla HEK293T viability, CellTiter-Glo luminescence, 5 h; series mostly up to 92.4 µM;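 further: viability read after 3 h of compound exposure; nearly all actives have a fitted effect of over 50% in size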
# Outline: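 HEK 293T CRE-bla; DMEM + 10% dialyzed FBS, 25 mM HEPES; 18 h pre-incubation; compound 3 h, 37 °C/5% CO2; CellTiter-Glo added after reporter read; luminescence after 30 min RT.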
SMILES,Potency [1],Potency [2]
CCC1OCC(COc2ccc(Oc3ccccc3)cc2)O1 (configuration not stated),inactive,inactive
CCOC(=O)/C=C/C(=O)OCC,inactive,inactive
O=C(CCN1CCC(c2ccccc2)C1)c1ccc2c(c1)OCCO2 (configuration not stated),inactive,inactive
CCCCOc1ccc(N)cc1,inactive,inactive
OCCc1ccccn1,inactive,inactive
C=C(C)C(=O)NCCCN(C)C,inactive,inactive
CCOC(=O)C(Br)c1ccccc1 (configuration not stated),inactive,inactive
CCC(C)c1ccccc1O (configuration not stated),inactive,inactive
O=C(O)c1cc(C(=O)O)cc(S(=O)(=O)O)c1,inactive,inactive
CC(C)=CCC1=C(O)c2ccccc2C(=O)C1=O,inactive,inactive
c1cc(CN2CCCCC2)cc(OCCCNc2nc3ccccc3s2)c1,inactive,inactive
